Experimental data reported in the supplement of paper PMC6555819.

How the values were obtained:
Assay in all cases: PBM binding z-score (relative to random genomic background probes); higher = stronger binding; sequences stand for … in GC…GCGATTGACAGCGTAGAATGAAGG
[1] = test system: PPARg:RXRa DBDmut IVT, anti-RXR (DBD mutation: RXRa K156A/R161A, NR concentration 270 nM, RXRa partner concentration 90 nM)
How it was run: (§1)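 Probes were double-stranded and carried 34-nt variable regions with direct-repeat seeds, single-nucleotide variants, half-site ablations and random human genomic background sequences, printed on custom Agilent 4×180K protein-binding microarrays. Arrays were incubated 1 h with ligand-free nuclear receptor dimers in PBS pH 7.4, 2% milk, 0.02% Triton X-100, 1 mM DTT, 0.2 mg/mL BSA and 0.4 mg/ml salmon testes DNA. Antibodies against each partner (one per run) detected binding, and scanned fluorescence was regression-normalized. Binding z-scores use the random background probes as reference.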

[2] = test system: PPARg:RXRa IVT, anti-PPARg (NR concentration 270 nM, RXRa partner concentration 90 nM)
How it was run: as §1

[3] = test system: PPARg DBDmut:RXRa IVT, anti-PPARg (DBD mutation: PPARg1 K132A/R137A, NR concentration 270 nM, RXRa partner concentration 90 nM)
How it was run: as §1

[4] = test system: PPARg DBDmut IVT, anti-PPARg (DBD mutation: PPARg1 K132A/R137A, NR concentration 270 nM)
How it was run: as §1

[5] = test system: PPARg homodimer (NR concentration 180 nM)
How it was run: as §1

[6] = test system: PXR:RXRa (NR concentration 270 nM, RXRa partner concentration 90 nM)
How it was run: as §1

[7] = test system: PXR homodimer (NR concentration 270 nM)
How it was run: as §1

[8] = test system: RARa:RXR (NR concentration 270 nM, RXRa partner concentration 90 nM)
How it was run: as §1

[9] = test system: RARa homodimer (NR concentration 270 nM)
How it was run: as §1

[10] = test system: RARb:RXRa (NR concentration 270 nM, RXRa partner concentration 90 nM)
How it was run: as §1

[11] = test system: RARb homodimer (NR concentration 270 nM)
How it was run: as §1

[12] = test system: RARg:RXRa (NR concentration 270 nM, RXRa partner concentration 90 nM)
How it was run: as §1

[13] = test system: RARg homodimer (NR concentration 270 nM)
How it was run: as §1

[14] = test system: RXRa DBDmut IVT, anti-RXR (DBD mutation: RXRa K156A/R161A, NR concentration 90 nM)
How it was run: as §1

[15] = test system: RXRa homodimer (NR concentration 180 nM)
How it was run: as §1

[16] = test system: THRa:RXRa (NR concentration 90 nM, RXRa partner concentration 90 nM)
How it was run: as §1

[17] = test system: THRa homodimer (NR concentration 90 nM)
How it was run: as §1

[18] = test system: VDR homodimer (NR concentration 270 nM)
How it was run: as §1

Sequence | PBM binding z-score [1] | PBM binding z-score [2] | PBM binding z-score [3] | PBM binding z-score [4] | PBM binding z-score [5] | PBM binding z-score [6] | PBM binding z-score [7] | PBM binding z-score [8] | PBM binding z-score [9] | PBM binding z-score [10] | PBM binding z-score [11] | PBM binding z-score [12] | PBM binding z-score [13] | PBM binding z-score [14] | PBM binding z-score [15] | PBM binding z-score [16] | PBM binding z-score [17] | PBM binding z-score [18]
CCTACCGGGCCAAAGGTCATTGATTCCAATGCTC | 0.996 | 4.7 | -0.596 | -1.68 | 3.08 | 5.32 | 1.52 | 6.45 | 0.836 | 4.35 | 4.57 | 5.86 | 4.58 | 0.593 | 6.64 | 3.68 | 1.12 | 2.38
AGAATGAGGTTATTAAGAACAGGGAATTGCGGTC | 3.07 | 2.57 | 0.828 | 0.0753 | 0.538 | 1.13 | 0.548 | 1.32 | 0.488 | 1.4 | 0.842 | 1.14 | 0.783 | 2.06 | 1.67 | 2.23 | 0.503 | 1.27
CCAGACAGGTTAGAAGGTAACTCAGCCTCGATTA | 0.311 | 0.0619 | -0.119 | -0.234 | 1.19 | 0.328 | 0.257 | 0.828 | 0.903 | 0.829 | 0.786 | 0.637 | 0.641 | 0.0628 | 0.699 | 0.493 | 0.212 | 0.658
TCTTGTAGATCGACAGGAGGTTAAGAAAGATCGA | 0.885 | 0.145 | 0.496 | 0.679 | -0.189 | 0.501 | -0.189 | 0.459 | -0.333 | 0.401 | 0.302 | 0.34 | 0.0753 | 0.223 | 0.86 | 0.713 | -0.764 | -0.181
CAAACTAGGTCACACAGGTCAAAGTCCGTGCGTA | 8.75 | 9.19 | 1.71 | 1.11 | 2.43 | 4.78 | 4.14 | 4.85 | 0.759 | 4.59 | 5.02 | 6.04 | 5.85 | 2.27 | 5.62 | 4.13 | 2.13 | 4.16
GCCTATAGGTAATACAAGGTGAAAGTCCGATTGT | 1.99 | 1.53 | 0.858 | 0.233 | 0.234 | 0.642 | 0.00334 | 0.994 | -0.186 | 0.666 | 0.782 | 0.406 | 0.334 | 0.0892 | 0.582 | 4.25 | 1.06 | -0.376
TGTAGTTGGTCACGGAGGTCACACACGACGGGTA | 0.726 | 3.95 | 0.96 | 0.805 | 2.4 | 4.14 | 0.948 | 4.35 | 0.915 | 3.87 | 4.39 | 4.74 | 4.47 | -0.214 | 4.76 | 3.6 | 2.44 | 2.45
ACTATTAGTTGACTTACGGCAACCGATACGACGC | -0.0111 | 0.189 | 0.614 | 1.35 | 0.496 | -0.0445 | -0.0464 | 0.256 | 0.942 | 0.199 | 0.0214 | 0.528 | 0.668 | 0.643 | 0.39 | 0.386 | -0.0482 | -0.179
AGAACGAGGGCAATGAGTTGATTGCACGGGTGGC | 3.14 | 2.43 | 0.337 | -0.0138 | -0.0601 | 1.65 | 6.35 | 0.166 | -0.231 | 1.89 | 0.636 | 0.81 | 1.23 | 1.88 | 0.475 | 0.794 | -0.344 | 3
TAGGCTAGGTCATGGGCCAGTATACCACGCGAAC | 2 | 3.61 | 1.69 | -0.653 | 3.07 | 1.42 | -0.616 | 2.78 | 0.534 | 4.04 | 2.94 | 4.33 | 4.94 | 0.455 | 3.29 | 3.11 | 1.2 | 0.234
ATCTCTAGGTAACCAGGTTCAGTGAATGCCGAAC | 3.75 | 3.09 | 0.459 | 0.795 | 1.07 | 0.948 | 0.388 | 0.808 | 0.438 | 0.668 | 0.891 | 0.484 | 0.267 | 0.664 | 0.776 | 1.33 | 0.822 | 2.53
TCTCGGAGGACCCGAAAGGTCAGAGCTCGACATC | 1.1 | 0.853 | -0.22 | -0.929 | 1.7 | 3.45 | -0.23 | 4.13 | 0.185 | 3.68 | 4.21 | 3.92 | 4.15 | 0.325 | 4.04 | 2.75 | 0.369 | 0.435
GTACCAAGGTGAATTGGTCGTTGATGAGTAGGCG | 1.6 | 1.85 | 0.108 | 0.076 | -0.163 | -0.436 | -0.573 | -0.15 | -0.635 | 1.17 | 0.471 | 0.331 | 0.444 | -0.385 | 0.215 | 1.17 | 0.25 | -0.534
TCATATAGGTAATACAGGTGAAAGTAGGCATCTA | 3.97 | 3.61 | 1.94 | 1.73 | 1.39 | 0.952 | 0.772 | 1.07 | 1.69 | 0.613 | 0.649 | 0.714 | 0.742 | 1.81 | 1.2 | 1.05 | 0.429 | 0.305
TAGCCTAGGTCATGCGGGCCAGTAGAGTGTCGGC | 1.93 | 2.8 | -0.889 | -0.693 | 0.316 | 1.39 | -0.448 | 2.37 | -0.56 | 3.75 | 3.12 | 3.98 | 4.71 | 0.541 | 3.5 | 2.96 | 0.801 | 0.486
